UDG counter: Primary qHTS assay for inhibitors of Activation Induced Cytidine Deaminase (AID): UDG Counterscreen signal. Uracil-DNA glycosylase. FRET deamination/UDG coupled assay, UDG read, 4 h. Potency, µM (top dose mostly 115 µM), for inactives: at the highest dose activity change, negative = inhibition, most hits filed as inhibitors. 91,000 compounds, 0.14% hits; also: nearly all actives have a fitted effect of over 65% in size
AID inhibitor: Primary qHTS assay for inhibitors of Activation Induced Cytidine Deaminase (AID): AID signal | 91,000 compounds, 0.32% hits | AID deamination FRET fluorescence, UDG-coupled, 4 h | Potency, µM (highest dose often 115 µM), hits mostly inhibitors; also: nearly all actives have a fitted effect of over 25% in size
Target sequence (Q9GZX7 whole entry, looked up): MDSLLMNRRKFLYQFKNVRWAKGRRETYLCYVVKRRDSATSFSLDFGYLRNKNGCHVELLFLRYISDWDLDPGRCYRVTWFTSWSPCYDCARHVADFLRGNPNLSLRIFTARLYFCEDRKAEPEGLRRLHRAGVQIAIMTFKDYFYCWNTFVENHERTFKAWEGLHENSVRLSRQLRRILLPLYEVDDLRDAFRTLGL
* hit, by the source's call; [ ] = remark or other dose. This is a sample that favours compounds with a hit; in the whole collection about 0.47% have one here. Calls follow the shape of the dose curve; as a rule, active = well fitted curve in the direction sought with a large enough effect; inconclusive = small, poorly fitted or top-dose-only effect, or another doubt; inactive = no such curve, though single readings can be large; an effect the other way counts as inactive or inconclusive. % is scaled to controls: 0 for no effect and ±100 for the full control effect; potency is read from the fitted curve at half-maximal effect.

What do the screens show for `CNc1oc(-c2ccc(Cl)cc2)nc1S(=O)(=O)c1ccc2c(c1)OCCO2`?
UDG counter: 2%; AID inhibitor: inactive

What do the screens show for `Cc1nc2cccnc2n1C1CCN(S(=O)(=O)c2ccc(Cl)cc2)CC1`?
UDG counter: inconclusive; AID inhibitor: inactive

Results for COc1ccccc1C(=O)Nc1ccc(C(=O)OCc2cc(=O)n3nc(C)sc3n2)cc1 ?
UDG counter: -10%; AID inhibitor: 28µM*

Results for Cc1ccc(Cn2ccnc2SCC(=O)Nc2ccc3c(c2)OCCO3)cc1 ?
UDG counter: -13%; AID inhibitor: inactive

Results for O=C(NC1CCCCCC1)C1CCN(C(=O)N2CCOc3ccc(Cl)cc32)CC1 ?
UDG counter: -3%; AID inhibitor: inactive

How did Cc1ccc(CSC2=Nc3ccccc3C3=NC(CC(=O)NCc4ccc5c(c4)OCO5)C(=O)N23)cc1 (stereo not given) do in these assays?
UDG counter: -12%; AID inhibitor: inconclusive

Results for c1ccc(CCNc2nc(Nc3ccccc3)c3nccnc3n2)cc1 ?
UDG counter: -4%; AID inhibitor: inactive

Results for Cc1cccc(N2CCN(C(=O)c3ccc(CS(=O)c4cccc(Cl)c4)o3)CC2)c1C (stereo not given) ?
UDG counter: -4%; AID inhibitor: inconclusive

Results for Cc1cccc(CN2CCC(CNc3ncnc4onc(-c5ccc(Cl)cc5)c34)CC2)c1 ?
UDG counter: -22%; AID inhibitor: 20µM*

Results for Clc1cccc(-n2cc(-c3ccccc3)c3c(NC4CCCC4)ncnc32)c1 ?
UDG counter: -1%[57.5 µM]; AID inhibitor: inconclusive

What do the screens show for `Cc1ccc(OCC(=O)N(Cc2nc(-c3ccccc3)no2)C(C)C)cc1C`?
UDG counter: 0%; AID inhibitor: inactive

Results for CCc1ccc(N2CC(c3nnc(NC(=O)c4ccco4)s3)CC2=O)cc1 (stereo not given) ?
UDG counter: 8%; AID inhibitor: inactive

Results for COC(=O)Nc1ccc(C)c(C)c1 ?
UDG counter: -13%; AID inhibitor: inactive

Results for NC(=O)COc1ccc(C2CC(=O)Nc3nc(N4CCCCC4)sc32)cc1 (stereo not given) ?
UDG counter: -15%; AID inhibitor: 22µM*

Results for Clc1cccc(CSc2cccc3cccnc23)c1 ?
UDG counter: -3%; AID inhibitor: 25µM*

Results for CC(C)C(=O)Nc1ccc(Cl)cc1F ?
UDG counter: -2%; AID inhibitor: inactive

What do the screens show for `CCc1cccc(C)c1Nc1c(-c2cccs2)nc2ncccn12`?
UDG counter: 6%; AID inhibitor: inconclusive

Results for COc1ccc(OC)c(/C=C(\C#N)c2nc3ccccc3c(=O)[nH]2)c1 ?
UDG counter: 48%; AID inhibitor: 79µM*

Results for Cc1ccc(-n2[nH]c(CSc3nnnn3-c3ccccc3)cc2=O)cc1 ?
UDG counter: 89µM*; AID inhibitor: inactive

What do the screens show for `Cc1ccoc1C(=O)OCCOc1ccc(C#N)cc1`?
UDG counter: 5%; AID inhibitor: inactive

What do the screens show for `COc1cc(OC)cc(C(=O)Nc2ccc3nc(N4CCC(C)CC4)cc(C)c3c2)c1`?
UDG counter: inconclusive; AID inhibitor: 40µM*

Results for Cn1nc(-c2ccc(N3CCOCC3)c(NC(=O)COc3ccccc3)c2)c2ccccc2c1=O ?
UDG counter: 89µM*; AID inhibitor: inconclusive

How did O=C(Cc1n[nH]c(=O)c2ccccc12)Nc1ccc(S(=O)(=O)N2CCCC2)cc1 do in these assays?
UDG counter: -19%; AID inhibitor: 40µM*

Results for Cc1ccccc1Cc1c(C)nc2nc(SCC(=O)NCCc3ccc(Cl)cc3)nn2c1C ?
UDG counter: -25%; AID inhibitor: inconclusive

What do the screens show for `CCOc1ccccc1Oc1coc2cc(OCC(=O)N3CCCCC3)ccc2c1=O`?
UDG counter: -6%; AID inhibitor: inactive

Results for COc1cc(C2CC(=O)Nc3nc(N4CCCCC4)sc32)ccc1OCC(N)=O (stereo not given) ?
UDG counter: -17%; AID inhibitor: 22µM*

What do the screens show for `COc1ccc(CCNC(=O)c2cc3n(n2)CCCN(Cc2ccc(C)cc2)C3=O)cc1OC`?
UDG counter: -12%; AID inhibitor: inactive

What do the screens show for `CC(C)C(NC(=O)c1cccc(S(=O)(=O)N(C)C)c1)c1ccc2c(c1)OCCCO2` (stereo not given)?
UDG counter: -1%; AID inhibitor: inactive

Results for Cc1ccc(CSC2=Nc3ccccc3C3=NC(CCC(=O)NCc4cccs4)C(=O)N23)c(C)c1 (stereo not given) ?
UDG counter: 18%; AID inhibitor: inactive

How did O=C(Cn1cnc2nc3c(cc2c1=O)CCCC3)N1CCN(c2cccc(C(F)(F)F)c2)CC1 do in these assays?
UDG counter: -8%; AID inhibitor: inactive

Results for CCOC(=O)CSc1nc(-c2ccc(OCC)cc2)cc(C(F)(F)F)c1C#N ?
UDG counter: 1%; AID inhibitor: inactive

What do the screens show for `CC(C)N(C)CC1CCN(C(=O)Nc2cccc(Cl)c2)CC1`?
UDG counter: -6%; AID inhibitor: inactive

What do the screens show for `O=C(NCCc1ccccc1Cl)c1sc2ncccc2c1-n1cccc1`?
UDG counter: -1%; AID inhibitor: 35µM*

What do the screens show for `O=C(O)c1ccc(-c2ccccc2)s1`?
UDG counter: -3%; AID inhibitor: inactive

How did Cc1ccccc1C1/C(=C(\O)c2ccccc2F)C(=O)C(=O)N1c1ccc(CC(=O)O)cc1 (stereo not given) do in these assays?
UDG counter: 3%; AID inhibitor: inactive

How did CCc1ccc(NC(=O)CSc2nc(C)c(C(=O)Nc3ccc(Cl)cc3)c(-c3ccc(OC)cc3)c2C#N)cc1 do in these assays?
UDG counter: 89µM*; AID inhibitor: inconclusive

Results for Cc1nc2nc(SCC(=O)NCc3ccccc3Cl)nn2c(C)c1Cc1ccccc1 ?
UDG counter: 0%; AID inhibitor: inconclusive

Results for Nc1nc2c(s1)C(c1cccc(OCc3cccc(F)c3)c1)CC(=O)N2 (stereo not given) ?
UDG counter: -13%; AID inhibitor: inconclusive

Results for O=C(O)CNS(=O)(=O)c1c(F)cccc1F ?
UDG counter: 6%; AID inhibitor: inactive

Bioassay records from PubChem.
